This passage reports sensor-assay potency score (higher = more potent) results from the OligoGym collection.
Further: reference of the scale not given here.

One test addresses SOHLH2. In words: pooled miR-30 sensor sort-seq; sequence = guide strand. The settings on record: shRNA.
On to TTTCTGTACAGTATCAGCCAGG, for which the sensor-assay potency score (higher = more potent) was -0.773.
Still for that read-out and setting: the value for TAGATTGTCAAACTGCGCCCAG was -0.465; that for TTCAGTTAAAGCAATATCCATT was -0.431.
The sequence TAAGATGTCTATTTTTGCCTGG had a sensor-assay potency score (higher = more potent) of 0.389.
On the same count and under the same terms, the figure for TTTGATATTAGGTCTTTGGGTG is -0.0455; for TATCGTGTCTACATGGATCTTC it is 0.657.

The next test has as its target SORCS2. The test is described as above. Conditions: shRNA.
On to TTCTTTATATTCCACCAGCTGT, for which the sensor-assay potency score (higher = more potent) was -1.25.
As for TTACTCAACAAGGAGCGGGTGC, the sensor-assay potency score (higher = more potent) is -0.482.
TAGAGCTTGCTCTCCTTTGTGT displayed a sensor-assay potency score (higher = more potent) of 0.276.
Regarding TTTTACTCAACAAGGAGCGGGT, the sensor-assay potency score (higher = more potent) is -0.478.
The same measure, in the same setting: the figure for TTGAGGACAACTTGTAGGGTGG is -0.426; for TATTCCTATAGACTTACACTAA it is -0.686.
Turning to AAAGAAGATGTAATCGTCCTGC, the sensor-assay potency score (higher = more potent) is 0.216.
The same measure, in the same setting: the figure for TTCTTCTTTATATTCCACCAGC is -0.916; for TAGAAATTGTCGATGACGGTGG it is 0.449; for TTTGGTCACTCGCTCTTGCAGA it is -0.75.
Consider TAGACTTACACTAACATCCCTG, for which the sensor-assay potency score (higher = more potent) was 0.646.
Take TTTCCTTTTGAACTTGTAGAGG: the sensor-assay potency score (higher = more potent) was -1.02.

Another test deals with SOX21. The test is described as above. The settings on record: shRNA.
With TAAATTAGAAGGTCACACTAGA, the sensor-assay potency score (higher = more potent) was 0.55.
In turn, TTAAATTAGAAGGTCACACTAG had a sensor-assay potency score (higher = more potent) of 0.0223.
Same read-out and setting: the value for TTTGAGTCTAAAGTCGACTCAA was 0.154; that for TTAATCTTCGATAAAATTGCGA was -0.173.
Same read-out and setting: the value for TAGTAGTTTGTTGTTGTTGTTT was -0.802; that for TTGAGTCTAAAGTCGACTCAAA was -1.13.
Consider TTCTATGTACATACAAACCGGG, for which the sensor-assay potency score (higher = more potent) is -0.494.
Same read-out and setting: the figure for TTAACTTTGATATTCGCTCAAA is -0.537; for TCTATGTACATACAAACCGGGC it is -1.15; for ATGAACAGAGTGATAGTCGGAT it is 0.0793.
The same measure, in the same setting: the figure for TAATCTTCGATAAAATTGCGAT is -0.606.

In another test the target is SPAM1. Described as above. The settings on record: shRNA.
In the case of TTTCATTCCACAACCAGCTGAG, the sensor-assay potency score (higher = more potent) was determined as 0.0511.
For TTTTCCTTATACACACTCCTTG, the sensor-assay potency score (higher = more potent) is -0.634.
For the sequence TATTGTAACACCTTGCCCGGTG, the sensor-assay potency score (higher = more potent) was -0.194.
As to TAATTGTCTAGGAGCAAGCAAG, the sensor-assay potency score (higher = more potent) was -1.53.
Still for that read-out and setting: the figure for ATACTAACAATGAACATTGTGG is -0.0586.
Still for that read-out and setting: the value for TTTATTTCTACATTGAAGCAAC was -0.796.
TCTATCTTTGTAACTTGCCTTC: the sensor-assay potency score (higher = more potent) was -0.492.
TAACAATGAACATTGTGGCAGA: the sensor-assay potency score (higher = more potent) was -0.131.
As to TTTCCTTATACACACTCCTTGC, the sensor-assay potency score (higher = more potent) was -0.862.
The same measure, in the same setting: the figure for TTGAGGTTCTTCTGTCTCCATG is -1.06; for TTGAATAGCAAAATTATCTGGG it is 0.668.
